Most compounds without a hit are left out; they make up all but 1.6% or so of the library.
NFkB transloc pot: enhances IL-1B driven NFkB nuclear translocation; AID 819; activation, % at 2 µM; 94,000 tested, 0.3% active; HUVEC IL-1B NFkB p65 nuclear translocation imaging;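 active means activation above 40%, about the mean plus 3 SD, also judged a hit on visual image review; inconclusive means activation above 40% but not a hit on visual review; inactive means activation not above 40% and no visual hit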;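 further: percent activation is computed from the nuclear over cytoplasmic p65 intensity ratio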
IL1B cytotox: HUVEC cytotoxicity counter-screen, IL-1B stimulated; HUVEC cell count loss, Hoechst imaging; cell count reduction, % at 2 µM; 94,000 tested, 0.41% active;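 active means cell count reduction more than 3 SD above the screen-wide mean, cut at about 70% in these data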;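 further: normalized per plate to untreated control cells as the no-loss baseline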
VCAM1 TNFa inh: reduces TNF alpha induced VCAM1 expression in HUVEC | HUVEC TNFa-induced VCAM-1 immunofluorescence, high-content imaging | inhibition, % at 2 µM | 95,000 tested, 0.48% active | AID 802;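 active means inhibition above the batch mean plus 3 SD, with images confirmed as a hit by eye, cut at about 37% in these data; inconclusive means inhibition above that limit but hit not confirmed in images; inactive means inhibition not above that limit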;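 further: 0% = TNF-stimulated DMSO wells and 100% = unstimulated control wells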
F-actin modifier: alters cytoskeleton assembly in HUVEC cells; inhibition, % at 2 µM; AID 836; 91,000 tested, 0.18% active; HUVEC TNFa F-actin phalloidin imaging, high content;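 active means inhibition above the batch mean plus 3 SD and confirmed as a hit by visual image inspection, cut at about 30% in these data, passing the limit was not always enough; inconclusive means above the inhibition threshold but rejected on visual inspection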
NFkB transloc inh: blocks IL-1B driven NFkB nuclear translocation in HUVEC cells; HUVEC IL-1B NFkB p65 nuclear translocation imaging; inhibition, % at 2 µM; 94,000 tested, 0.43% active;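 active means inhibition above about 30% together with a positive call from visual inspection of the well image, limit read from the data; inconclusive means inhibition above a set limit but visual check negative; inactive means inhibition not above a set limit, visual check negative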;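 further: nuclear over cytoplasmic p65 intensity ratio measured by imaging; 0% = IL-1B stimulated DMSO wells and 100% = unstimulated DMSO wells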
HUVEC tox TNFa: HUVEC cytotoxicity counter-screen, TNF alpha stimulated; cell count reduction, % at 2 µM; 93,000 tested, 0.17% active; HUVEC TNFalpha-stimulated, Hoechst cell count, imaging;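 active means cell count reduction exceeding the screen mean by over 5 SD, scaled to untreated wells per plate, cut at about 78% in these data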;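 further: cells counted after 24 h of TNF alpha exposure following the 1 h pretreatment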
Active calls of the source: *; ? = inconclusive; . = no result shown.

SMILES	NFkB transloc pot	IL1B cytotox	VCAM1 TNFa inh	F-actin modifier	NFkB transloc inh	HUVEC tox TNFa
COc1cccc(N2CCN(C3CC(=O)N(c4ccc(F)c(Cl)c4)C3=O)CC2)c1 (stereo not drawn)	-96	88*	-1	-3	96*	1
CCOc1ccc2nc(NC(=O)c3cnc(C)cn3)sc2c1	-39	-126	0	2	39*	-32
Cc1ccc(OCc2ccoc2C(=O)O)cc1C	-1	4	97*	-7	1	-7
Cn1nc(C(=O)OCC(=O)N2CCc3ccccc32)c2ccccc2c1=O	-2	13	77*	-20	2	88*
N#Cc1cn(CC(=O)N2CCc3ccccc3C2)c2ccccc12	-26	-56	14	-13	26	.
CCOC(=O)CN1C(=O)C(O)(CC(=O)c2cccc(OC)c2)c2ccccc21 (stereo not drawn)	2	-52	-5	-28	-2	-33
Cc1ccc(NC(=S)NCc2cccs2)c(C)c1	0	-8	6	-16	0	6
COCc1nnc(NS(=O)(=O)c2ccc(C)cc2)s1	10	2	-12	5	-10	0
CCOc1ccc(C(C)(C)C)cc1S(=O)(=O)N1CCOCC1	-6	15	10	-43	6	9
NC(=O)C1(N2CCCCC2)CCN(CC(=O)Nc2cc(Cl)ccc2Cl)CC1	-99	80*	2	-15	99*	0
Cc1cc(NCCOCCO)n2ncc(-c3ccc(Cl)cc3)c2n1	29	91*	15	-1	-29	-23
CCOc1ccccc1C(=O)NCCC(=O)O	-1	-23	.	100*	1	.
O=C(Nc1ccc(Cn2cccn2)cc1)c1ccc(COc2cccc(Br)c2)cc1	57*	1	10	-18	-57	7
Nc1nc(N)nc(-c2ccc(Cl)cc2)n1	22	-11	21	-6	-22	-11
CCCn1c(SCC(=O)NCc2ccco2)nc2c1c(=O)n(C)c(=O)n2C	-8	81*	-6	-19	8	19
Cc1noc(NS(=O)(=O)c2ccc(NC(=O)CSc3nc4c(cc3C#N)CCC4)cc2)c1C	68*	18	2	10	-68	3
Cc1ccc(C)c(N2CCN(C(=O)CC3Sc4ccccc4NC3=O)CC2)c1 (stereo not drawn)	-5	79*	-3	7	5	-18
Nc1nnc(COc2ccccc2)s1	-6	-5	12	13	6	-35
O=S(=O)(NCCc1ccncc1)c1cc(Br)ccc1F	8	92*	12	8	-8	-4
COC(=O)c1cc(=O)nc2sccn12	42*	-33	1	1	-42	-26
COc1ccc(-c2cc(=O)oc3cc(OCc4nn[nH]n4)ccc23)cc1	-7	21	-20	13	7	-28
N#C/C(=C(/O)CN1C(=O)c2ccccc2C1=O)c1nc2ccccc2[nH]1	3	80*	2	-13	-3	-4
Cn1c(CO)cnc1SCc1ccc(Cl)cc1	4	-24	-11	0	-4	-4
Cc1ccc(NS(=O)(=O)c2ccc(N3C(=O)CCC3=O)cc2)cc1	-7	-11	-12	1	7	-8
COc1ccc(C2N(S(=O)(=O)c3ccc(C)cc3)CCN2S(=O)(=O)c2ccc(C)cc2)cc1	0	-4	19	1	0	12
SMILES	NFkB transloc pot	IL1B cytotox	VCAM1 TNFa inh	F-actin modifier	NFkB transloc inh	HUVEC tox TNFa
O=C(CCN1C(=O)C2C3C=CC(C3)C2C1=O)NCC1CCCO1 (stereo not drawn)	-6	0	10	69*	6	-50
Cc1cc(C)nc(SCC(=O)Nc2ccc(S(=O)(=O)Nc3onc(C)c3C)cc2)n1	1	-10	6	-6	-1	-38
COc1ccc2o/c(=N\O)c(C(=O)Nc3ccccc3OC)cc2c1	-8	76*	-11	14	8	-10
CCCn1c(SCC(=O)Nc2ccc(OCC)cc2)nnc1C(C)C	21	-10	14	4	-21	-16
CCOc1ncccc1C(=O)NCC1COc2ccccc2O1 (stereo not drawn)	4	-11	-21	16	-4	-29
Cc1cc(C)c2c(n1)sc1c(N3CCN(CCO)CC3)ncnc12	4	-14	-48	-17	-4	-16
Cc1ccc(C(=O)CCNc2ccc(Cl)cc2)o1	-5	-1	-6	.	5	-52
Nc1ccc2nc(-c3ccccc3)[nH]c2c1	-7	-16	-13	4	7	16
COc1ccc(-c2nsc3c(SCC(=O)Nc4cc(C)ccc4C)ncnc23)cc1	-12	1	27	-6	12	39
Cc1ccc(Cn2nnc3c(=O)n(Cc4cc(C)ccc4C)cnc32)cc1	-5	10	14	16	5	-33
CCC(=O)N1CCN(c2cc(C)ccc2C)CC1	4	-35	-3	-5	-4	-17
CCOC(=O)c1sc(NC(=O)CSc2nc3c(cc2C#N)CCC3)c(C#N)c1C	1	12	86*	18	-1	-61
CCN1CCC2(CC1)C(C#N)=C(N)Oc1c2sc2nc(C)cc(C)c12	2	7	84*	-61	-2	69
Cc1nn(C(=O)C(C)N2C(=O)c3ccccc3C2=O)c(C)c1Br (stereo not drawn)	-1	23	2	-12	1	-17
Cn1c(Cn2nnc(-c3ccccc3)n2)nnc1SCc1ccccc1Cl	15	-3	12	-12	-15	11
CCOC(=O)C(C)Oc1cccc2c(=O)n(CC(=O)NCc3ccc4c(c3)OCO4)ccc12 (stereo not drawn)	14	-48	39	?	-14	94*
CCOC(=O)Cc1csc(NC(=O)c2ccc(Br)o2)n1	33	-133	-9	13	-33	-31
Oc1ccc(-c2nccc(-c3cccs3)n2)cc1	-1	-36	12	33	1	-22
O=C(CN1CCCCCC1=O)OCc1ncc(-c2ccccc2)o1	-5	31	90*	-34	5	70
O=C(Nc1ccc2nc(-c3ccc(Br)o3)[nH]c2c1)c1cccs1	-99	84*	-29	-8	99*	-13
COC(/C=C/Nc1ccc(Br)cc1)=C(C#N)C#N	1	-26	23	-4	-1	-5
CC(C)C(=O)c1cn(CC(=O)NCC2CCCO2)c2ccccc12 (stereo not drawn)	-5	9	-4	21	5	8
O=[N+]([O-])c1cnccc1Nc1ccc(F)cc1	-9	-47	53*	85*	9	94*
CCOC(=O)C1CCCN(S(=O)(=O)c2cn(C)c(=O)n(C)c2=O)C1 (stereo not drawn)	-10	0	-24	-13	10	79*
O=C1C(=O)c2ccc(-c3ccccc3)cc2-c2ccccc21	14	21	64*	-21	-14	22
Cc1cccc(NC(=S)NC(=O)c2cc(-c3ccccc3)nc3ccccc23)c1	10	-69	12	-4	-10	-5

Source: PubChem (Columbia University Molecular Screening Center)
